The full list was thinned out, with hits kept by preference.
TTR transcr act = TTR transcription activation, primary screen; activation, % at 16.7 µM; actives 1.3% (n = 92,000); SH-SY5Y TTR promoter Gaussia luciferase, luminescence; 100% = recombinant luciferase protein wells;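 active means activation above the mean of all tested compounds plus 3 SD, cut at about 9.5% in these data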;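 further: cells exposed to compounds for one day before reading; 0% = median of all test compound wells on the plate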
HuH7 TTR inh = HuH7 TTR transcription inhibition, counter-screen. AID 1117279. inhibition, % at 16.7 µM. HuH7 TTR promoter-Gaussia luciferase reporter, luminescence. actives 4% (n = 1,100). shares compounds with TTR transcr act;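 active means average inhibition above the solvent-only control wells' mean plus 3 SD, cut at about 15% in these data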;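 further: 0% = cells with DMSO only and 100% = cells with inhibitor control FD; inhibitors lower well luminescence so higher value means more inhibition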
TTR act confirm = human TTR transcription activation, confirmation; SHSY5Y TTR promoter Gaussia luciferase, luminescence; 100% = purified Lucia enzyme wells, no cells; 1,100 tested, under 10 active; activation, % at 16.7 µM; shares compounds with TTR transcr act; AID 1117280;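 active means mean activation above a set limit taken from the earlier primary screen, cut at about 11% in these data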;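 further: 0% = DMSO-treated cells and 100% = recombinant Lucia luciferase without cells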
Starred values were filed as active, the others as inactive.

SMILES	TTR transcr act	others
Cc1ccc2c(c1)C(c1ccccc1)=NCC(=O)N2C	-1
COC(=O)C1=Nc2ccccc2/C1=C\c1c(O)n(C)c(=O)n(C)c1=O	0
Cc1ccc(-n2c(O)c(/C=N/N3CCOCC3)c(=O)[nH]c2=S)cc1	10*	HuH7 TTR inh=10;TTR act confirm=0
O=C(CNC(=O)OCc1ccccc1)NC(Cc1ccccc1)P(=O)(Oc1ccccc1)Oc1ccccc1 (stereo unspecified)	-2
COc1cc(O)c2c(c1)/C=C/C[C@H](O)[C@H](O)[C@@H](O)/C=C/C[C@H](C)OC2=O	1
COP(=O)(C(=O)Nc1ccccc1)C(CC(C)C)NC(=O)OCc1ccccc1 (stereo unspecified)	2
O=C1CC[C@@]2(O)[C@H]3Cc4ccc(O)c5c4[C@@]2(CCN3CC2CC2)C1O5 (stereo partly specified)	-1
O=C(Cc1ccc(Br)cc1)N1CCN(Cc2ccccc2)CC1	11*
COc1ccc(Cn2c(O)c(/C=N/NC(=O)c3ccccc3)c(=O)[nH]c2=O)cc1	0
CC(C)C(NC(=O)OCc1ccccc1)P(=O)(Oc1ccccc1)Oc1ccccc1 (stereo unspecified)	0
NC(Cc1nc2ccccc2[nH]1)c1ccc(Cl)cc1 (stereo unspecified)	-3
CC(=O)C1CCC2C3CCC4CC(O)CCC4(C)C3C(=O)CC12C (stereo unspecified)	12*	HuH7 TTR inh=-7;TTR act confirm=-1
CC1c2ccccc2-n2nncc2CN1CC1CCCCC1 (stereo unspecified)	1

Screening results as filed in PubChem BioAssay.
